The campaign covered roughly 2,300 compounds. About 1,500 (65%) were called active. No rule for the calls is given here. The set was probably picked from earlier hits. The list shows a part of the results. Results with a measured potency or affinity are listed apart.

These results are taken from PubChem BioAssay AID492952 (Southern Research Specialized Biocontainment Screening …, 2010).

The nature of this assay: replicating M. tuberculosis growth inhibition, dose response, non-replicating M. tuberculosis project, H37Rv (AID 492952).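 Also: Mycobacterium tuberculosis grown in culture; growth inhibition read after a week of incubation.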 The note with it: series mostly up to 50 µM.
On to `Cc1ccc(S(=O)(=O)NCC(=O)OCCOc2cccc(Cl)c2)cc1`, for which the compound was classed as inactive.
The entry for `Cn1c(SCCOc2cccc(Cl)c2)nnc1-c1ccncc1` is “inactive”; for `CN(CCS(=O)(=O)c1ccc(Cl)cc1)Cc1cccnc1` it is “inactive”.
On to `Cc1ccc(NC(=O)CCSc2nnc(-c3ccco3)o2)cc1`, for which the call was inactive.
As for `CCCn1nnnc1NCc1ccc(C(C)C)cc1`, the compound was classed as inactive.
With `CCCn1nnnc1NCc1ccc(CC)cc1`, the call was inactive.
Turning to `CCCn1nnnc1NC(=O)COc1ccc(Br)cc1`, the result was inactive.
The entry for `Cc1ccc(-c2nnc(NC3CCCC3)s2)cc1` is “inactive”.
Regarding `Oc1c(Br)cc(Br)cc1/C=N/c1nccs1`, the result was inactive.
For the compound `Cc1cccc(NC(=O)c2n[nH]c([N+](=O)[O-])c2Br)c1C`, the outcome was inactive.
For `Cc1cccc(NCc2nnc(-c3ccccc3)o2)c1C` the value was “inactive”.
Consider `O=C(NCc1ccc(F)cc1)c1ccc(Br)o1`, for which the compound was called inactive.
For `C=C[C@]1(C)C=C2CCC3[C@](C)(CCC[C@@]3(C)C(=O)O)C2CC1` (some centres not stated) the value was “inactive”; for `O=C(Nc1ccccc1N1CCN(C(=O)c2ccc(Cl)cc2)CC1)c1ccc([N+](=O)[O-])o1`, “inactive”; for `CCn1nnc(NC(=O)c2ccc([N+](=O)[O-])o2)n1`, “inactive”.
With `CC1CCN(C(=O)C2COc3ccccc3O2)CC1` (configuration not stated), the outcome was inactive.
For `O=C(c1ccc(Br)o1)N1CCC(Cc2ccccc2)CC1` the value was “inactive”; for `O=C1NC2(CCC3(CC2)OCCO3)NN1c1ccc(Cl)cc1`, “inactive”; for `O=C(NC1=NCCS1)c1ccc(-c2ccc(Cl)cc2)o1`, “inactive”.
For `NC(=O)c1ccc(-c2ccc(Br)cc2)o1` the value was “inactive”; for `Cc1c(NC(=O)c2coc(=O)c(Br)c2)c(=O)n(-c2ccccc2)n1C`, “inactive”; for `O=C(COC(=O)Cc1ccc(Br)cc1)Nc1ccc(N2CCOCC2)cc1`, “inactive”.
For `CC(CCc1ccccc1)NC(=O)COC(=O)c1cccs1` (configuration not stated), the outcome was inactive.
Turning to `COc1ccc(N=N/C(=C\O)C(=O)c2cccs2)cc1`, the result was inactive.
With `COc1ccc(C(=O)COC(=O)CCC(=O)c2cccs2)cc1`, the outcome was inactive.
The entry for `CC(C)(NO)/C(=N\O)c1ccccc1` is “inactive”; for `CCC1CCc2sc(C(=O)NCC3CCCO3)cc2C1` (configuration not stated) it is “inactive”; for `CCc1cc(C(c2ccncc2)N2CCN(C)CC2)c(NC(=O)c2ccccc2)s1` (configuration not stated) it is “inactive”.
Regarding `COc1ccccc1N1CCN(C(=O)CCn2c(=O)[nH]c3ccsc3c2=O)CC1`, the call was inactive.
For the compound `CC(C)(C)c1ccc(C(=O)N2CCCC2)s1`, the result was inactive.
On to `CC(=O)Oc1ccc(N(C(C)=O)S(=O)(=O)c2cccs2)c2ccccc12`, for which the compound was classed as inactive.
The entry for `COc1cccc(OCC(=O)NNC(=O)c2cccs2)c1` is “inactive”.
For `COc1ccc(-c2nc(C=O)cs2)cc1` the value was “inactive”; for `COc1ccc(-c2cc(O)cc(O)c2)cc1`, “inactive”.
As to `CCc1ccc(C(C)NC(=O)C2CCCO2)cc1` (configuration not stated), the outcome was inactive.
For `NC(N)=N/N=C/c1cccc([N+](=O)[O-])c1O` the value was “inactive”; for `Cc1ccc2cc(/C=N/NC(=O)[C@H](C)NC(=O)OC(C)(C)C)c(Cl)nc2c1`, “inactive”; for `CCOc1ccc(NC(=O)CCc2ccc(C)o2)cc1`, “inactive”.
Regarding `Cc1cccc(NC(=O)CO/N=C/c2ccc3c(c2)OCO3)c1`, the compound was classed as inactive.
For `COCC(=O)Nc1ccccc1NC(C)=O` the value was “inactive”; for `COc1ccc(C(=O)CCNc2ccc(F)cc2)cc1`, “inactive”; for `CCOC(=O)C(=CNNc1cccc(Cl)c1)C(=O)OCC`, “inactive”.
In the case of `O=C(CN1CCN(c2ccccc2)CC1)Nc1nnc(-c2ccccc2)s1`, the compound was classed as inactive.
For `CCc1nnc(NC(=O)CN2CCN(Cc3ccc(F)cc3)CC2)s1` the value was “inactive”; for `CCOC(=O)c1ccc(NC2OC(=O)c3ccccc32)cc1` (configuration not stated), “inactive”.
Consider `CCOC(=O)c1ccc(N=C(CC)c2c(O)n(C)c(=O)n(C)c2=O)cc1`, for which the result was inactive.
For `O=C(O)c1ccccc1C(=O)NNc1ccc(F)cc1` the value was “inactive”; for `Nc1scc(-c2ccncc2)c1Cl`, “inactive”; for `COc1ccc(C(C)NC(=O)CCc2ccccc2)cc1` (configuration not stated), “inactive”.
Take `CC(C)Oc1ccc(CNC(=O)Oc2ccccc2)cc1`: the call was inactive.
In the case of `C/C(=N\NC(=O)c1ccccc1O)C1C(=O)c2ccccc2C1=O`, the compound was called inactive.
The entry for `O=C(O)CCCCCN1C(=O)CSC1=S` is “inactive”.
The entry for `Cc1cccc(CC(=O)NCC2CCCCC2)c1` is “inactive”; for `Clc1ccccc1CSc1nnc([C@@H]2CCCN2)o1` it is “inactive”.
In the case of `S=c1[nH]c2ccccc2o1`, the outcome was inactive.
As to `Cc1cc(OCCOCCNCc2ccccc2)ccc1C(C)C`, the result was inactive.
The entry for `Cc1ccc(CNCc2cc(Cl)ccc2O)cc1` is “inactive”; for `COc1ccc(NCC(=O)N2CCCC2)cc1Cl` it is “inactive”; for `CCc1ccc(NC(=O)CCc2ccc(C)o2)cc1` it is “inactive”.
The entry for `CC(=O)c1ccc(NC(=O)CCc2ccc(C)o2)cc1` is “inactive”; for `FC(F)(F)c1nc(SCc2ccc(Cl)cc2Cl)n[nH]1` it is “inactive”.
For `Cc1ccc(OCCCCn2ccnc2)c([N+](=O)[O-])c1` the value was “inactive”; for `Clc1ccc(SCCCCn2ccnc2)cc1`, “inactive”.
On to `CCCCOc1ccc(CSCCN)cc1Cl`, for which the compound was classed as inactive.
Regarding `CCc1ccc(OCCCC(=O)Nc2nccs2)cc1`, the compound was called inactive.
`O=C(COc1ccc2ccccc2c1)NNC(=O)c1cccs1`: the result was inactive.
For `CCCCCCCCCCn1cc(C(C)=O)c(=O)[nH]c1=O` the value was “inactive”; for `CCOC(=O)C1(O)CC(C)=NN1C(=O)c1cccc(Br)c1` (configuration not stated), “inactive”; for `CCOC(=O)Cc1cc(=O)n2[nH]cc(-c3ccc(Cl)cc3)c2n1`, “inactive”.
On to `N#Cc1ccc(N=c2ssnc2Cl)cc1`, for which the compound was classed as inactive.
In the case of `CC1(C)C[C@H]2C=C(C=O)[C@]3(C=O)C[C@]3(C)[C@H]2C1`, the compound was called inactive.
In the case of `CCc1nnc(N/N=C/c2c(F)cccc2Cl)n1N`, the call was inactive.
As for `CC(C)(C)c1cc(CN2CCC(O)CC2)cc(C(C)(C)C)c1O`, the outcome was inactive.
For `COc1ccc(NC(=O)COc2ccc3c(c2)CCC3)cc1`, the outcome was inactive.
For `O=C(COc1ccc(Cl)cc1)Nc1ccccc1Cl` the value was “inactive”; for `O=C(COc1ccc(Br)cc1)N/N=C1/SCC(=O)N1Cc1ccccc1`, “inactive”; for `O=C(COC(=O)c1cccc([N+](=O)[O-])c1)NCc1cccs1`, “inactive”.
For the compound `Cc1ccc(OCC(=O)N2CCCc3ccccc32)cc1`, the outcome was inactive.
Turning to `O=C(COc1ccc(Cl)cc1)OCC(=O)N1CCCc2ccccc21`, the compound was classed as inactive.
In the case of `Cn1c(SCc2c(F)cccc2Cl)nc2c(c1=O)SCC2`, the result was inactive.
For `COc1cccc(/C=N/NC(=O)c2ccoc2C)c1O` the value was “inactive”; for `Cc1ccc(C(=O)N/N=C/C=C/c2ccccc2)cc1`, “inactive”.
